In one assay the test system is Klebsiella pneumoniae. The conditions noted are these: Concentration 20 uM; ASSAY_TEST Inhibition of Bacterial Growth; detection method Absorption (OD600); MEDIA CAMHB; plate type 384well; NBS; CORNING #3640; time 18 hr.
Another assay has as its system Candida albicans. The conditions noted are these: 20 µM.
Another assay relates to Cryptococcus neoformans. The conditions noted are these: Concentration 20 uM; ASSAY_TEST Inhibition of Fungal Growth; detection method Resazurin; Absorption (OD600-OD570); plate type 384well; NBS; CORNING #3640. On the technique in general: The colour change of resazurin is a common sign of viable cells or microbes.

The results in this text go back to ChEMBL document CHEMBL4513149, “CO-ADD screening of MMV (CH) - MMV compounds” (2021).

Measured potencies and affinities stand elsewhere.

By Inhibition is commonly meant the drop in the measured response relative to a control, in per cent. `CC1=NN(c2nc3ccccc3s2)C(=O)C1Cc1cccc2ccccc12` (stereo unspecified): the results for the Inhibition with Klebsiella pneumoniae, in the assay with Candida albicans and in the assay on Cryptococcus neoformans were 10.99%, 19.6% and -5.86%, respectively.
On the same counts, the results for `Cc1cc(NCC(C)C)c2[nH]nc(-c3ccccc3)c2n1` are 16.32%, 0.11% and -5.87%.
On the same counts, the results for `COc1ccc(-c2cnc3cnc(-c4cccc(OC(C)C)c4)cn23)cc1` are 4.82%, 11.6% and -13.72%.
On the same counts, the results for `COc1ccc(C2CC(c3cccs3)=NN2C(=O)c2ccco2)cc1OC` (stereo unspecified) are 20.7%, 5.76% and -8.05%.
In the case of `Cc1nc2ccccn2c1C(=O)NCc1ccc(Cl)cc1`, the Inhibition with Klebsiella pneumoniae is 17.8%; in the assay on Candida albicans it was 2.86%; in the assay with Cryptococcus neoformans it was -5.69%.
Regarding `CC(Oc1ccccc1)C(=O)Nc1nc(-c2ccccn2)cs1` (stereo unspecified), the Inhibition was -2.79% in the assay on Klebsiella pneumoniae, -0.26% in the assay on Candida albicans and -5.96% in the assay with Cryptococcus neoformans.
In the case of `COc1cccc(-c2cc3c(Nc4cccnc4)nccc3[nH]2)c1`, the Inhibition in the assay on Klebsiella pneumoniae was 4.5%; with Candida albicans it was 3.5%; in the assay on Cryptococcus neoformans, -6.63%.
As to `FC(F)(F)c1nnc2ccc(Cl)nn12`, the Inhibition in the assay on Klebsiella pneumoniae is 7.1%; with Candida albicans, 2.55%; with Cryptococcus neoformans it was 2.75%.
For `Clc1ccc(CCNc2cc(-c3ccccc3)nc3ncnn23)cc1` the same measures were 8.91%, 16.3% and -16.06%.
For `CC(=O)Nc1ccc(-c2noc(CC3CCCN(Cc4cccc(F)c4C)C3)n2)cc1` (stereo unspecified) the same measures were 14.96%, 3.14% and -9.66%.
On the same counts, the results for `Nc1ncnc2c1c(-c1cnc3ccccc3c1)nn2CC1CCNCC1` are 4.12%, 2.53% and -1.76%.
Take `COc1cccc(OCC(=O)c2ccc(Br)cc2)c1`: the Inhibition is -4.37% with Klebsiella pneumoniae, 4.44% with Candida albicans and -12.88% in the assay on Cryptococcus neoformans.
For `O=C(Nc1ccccc1-c1nc2c(C(=O)O)cccc2o1)c1ccccc1` the same measures were 1.94%, 5.59% and -2.58%.
On the same counts, the results for `Cc1ccc(NC(=O)CC2COc3ccccc3O2)cc1Cl` (stereo unspecified) are 11.14%, 2.65% and -13.17%.
For `O=C(NC1CC1)c1ccc(N2CCC(Cc3ccccc3)CC2)nc1` the same measures were 19.39%, 4.1% and -7.07%.
For `COc1ccc(N(CCc2cccc(C)n2)C(C)=O)cc1`, the Inhibition with Klebsiella pneumoniae was 13.85%; in the assay on Candida albicans, 2.97%; in the assay on Cryptococcus neoformans it was -4.26%.
In the case of `O=C(NCCc1ccn(-c2ccccc2)n1)C1CCCCC1`, the values for the Inhibition in the assay on Klebsiella pneumoniae, with Candida albicans and in the assay on Cryptococcus neoformans were 6.33%, 3.92% and -9.22%, respectively.
On the same counts, the results for `Cl.Cn1ccnc1CNCCS(=O)(=O)c1cccc(Nc2ccc(-c3cccc(F)c3)cn2)c1` are 13.22%, 4.46% and -9.08%.
With `O=C(C1CCN(c2nnc(-n3cccc3)s2)CC1)N1CCC(Cc2ccccc2)CC1`, the Inhibition was 11.79% with Klebsiella pneumoniae, 4.63% in the assay on Candida albicans and -9.35% in the assay on Cryptococcus neoformans.
For `CS(=O)(=O)N1CCC(CCn2nc(Cc3cccc4ccccc34)c3c(N)ncnc32)CC1` the same measures were 2.11%, 3.38% and -7.27%.
On the same counts, the results for `CC(C)/N=c1\cc2n(-c3ccc(Cl)cc3)c3ccccc3nc-2cc1Nc1ccc(Cl)cc1` [CLOFAZIMINE] are 13.39%, 5.63% and -11.17%.
On the same counts, the results for `CCCn1c(CNc2ccccc2O)nc2ccccc21` are 12.8%, -0.42% and -15.95%.
`COc1cccc(NC(=O)c2c(NC(=O)c3cccnc3)sc3c2CCC3)c1`: the results for the Inhibition in the assay on Klebsiella pneumoniae, with Candida albicans and in the assay with Cryptococcus neoformans were 13.46%, 9.13% and -5.87%, respectively.
For `Cc1ccc2oc(-c3cc(NC(=O)Cc4ccccc4)ccc3Cl)nc2c1` the same measures were 6.29%, 14.6% and -8.89%.
On to `Cl.Cl.Cl.NS(=O)(=O)c1cncc(-c2ccc3nccc(-c4cn[nH]c4)c3n2)c1`, for which the Inhibition in the assay with Klebsiella pneumoniae is -1.63%; in the assay on Candida albicans it was 3.16%; in the assay on Cryptococcus neoformans, -2.89%.
For `CCc1nc2ccc(Cl)cn2c1C(=O)NCc1ccc(N2CCC(c3ccc(OC(F)(F)F)cc3)CC2)cc1` [TELACEBEC] the same measures were 18.33%, 2.34% and -3.29%.
In the case of `Cc1ccc2[nH]c(C3CCCNC3)c(-c3ccncc3)c2c1.Cl.Cl` (stereo unspecified), the Inhibition with Klebsiella pneumoniae is -25.08%; in the assay on Candida albicans it was 4.63%; with Cryptococcus neoformans it was 1.08%.
For `O=C(Nc1ccnc(-c2cccnc2)n1)c1cc(C(F)(F)F)cc(C(F)(F)F)c1` the same measures were 14.57%, 1.91% and -5.46%.
Regarding `Cl.NCC(c1cccs1)S(=O)(=O)c1ccccc1` (stereo unspecified), the Inhibition in the assay with Klebsiella pneumoniae is -0.58%; with Candida albicans, 3.86%; with Cryptococcus neoformans, -1.15%.
As for `Cc1ccc(-c2cc(C(=O)Nc3cccnc3)c3cc(Br)ccc3n2)cc1`, the Inhibition with Klebsiella pneumoniae was 15.62%; with Candida albicans it was 4.34%; in the assay on Cryptococcus neoformans, -8.45%.
For `CCOc1ccccc1NC(C)C(=O)Nc1cc(C(F)(F)F)ccc1N1CCOCC1` (stereo unspecified) the same measures were 14.66%, 4.33% and -7.7%.
In the case of `COc1ccc(Nc2ccccc2NC(=O)c2ccc(O)nc2)cc1`, the Inhibition is -2.41% in the assay with Klebsiella pneumoniae, 1.42% in the assay on Candida albicans and -7.76% with Cryptococcus neoformans.
In the case of `Cc1cc(OCC(=O)NCc2ccccc2)c2cc(Br)ccc2n1`, the results for the Inhibition in the assay on Klebsiella pneumoniae, with Candida albicans and in the assay with Cryptococcus neoformans were 6.14%, 0.18% and -5.48%, respectively.
For `O=C(CN1CCOCC1)Nc1ccc2ncnc(Nc3ccc(OCc4cccc(F)c4)c(Cl)c3)c2c1` the same measures were 11.31%, 5.94% and -1.06%.
On the same counts, the results for `COc1cc(C2=NCCN2)ccc1-n1cc(-c2cccc(C3=NCCN3)c2)nn1.O=CO.O=CO` are 8.01%, 2.32% and 7.56%.
For `CC(=O)O.CC(=O)O.Nc1ncnc2c1ncn2[C@@H]1O[C@H](COS(=O)(=O)NC(=O)c2ccccc2O)[C@@H](O)[C@H]1O`, the Inhibition with Klebsiella pneumoniae was 14.67%; in the assay on Candida albicans, 1.66%; in the assay on Cryptococcus neoformans, -8.69%.
For `Clc1ccc(Cl)c(CO[C@H]2CCCC[C@@H]2n2ccnc2)c1`, the Inhibition with Klebsiella pneumoniae was 15.52%; in the assay with Candida albicans it was 2.99%; in the assay with Cryptococcus neoformans, 2.84%.
For the compound `CN1CCC(NCc2cccc(-c3ccc(S(=O)(=O)NCc4ccccc4)cc3)c2)CC1`, the Inhibition was 9.08% in the assay with Klebsiella pneumoniae, 3.63% in the assay with Candida albicans and -7.83% in the assay on Cryptococcus neoformans.
On the same counts, the results for `CCN(CC)S(=O)(=O)c1ccc(Cl)c(C(=O)Nc2ccc3nc(C)sc3c2)c1` are 4.43%, 3.67% and -11.27%.
On to `Cc1ccc(S(=O)(=O)n2cc(-c3ccnc(N)c3)c3cc(Br)cnc32)cc1`, for which the Inhibition in the assay with Klebsiella pneumoniae is 7.11%; in the assay with Candida albicans it was 37.1%; in the assay on Cryptococcus neoformans it was -2.21%.
On the same counts, the results for `Cc1cccc(Cn2ccc(NC(=O)c3ccc4c(c3)OCO4)n2)c1` are 15.15%, 6.79% and 3.81%.
On the same counts, the results for `COC(=O)C1=C(C)NC(C)=C(C(=O)OC(C)C)C1c1cccc2nonc12` (stereo unspecified) [ISRADIPINE] are 6.29%, 4.19% and -10.15%.
For `CNC(=O)C1Cc2c([nH]c3cc(Cl)ccc23)C2(CCN(CCc3ccccc3)CC2)N1` (stereo unspecified), the values for the Inhibition in the assay with Klebsiella pneumoniae, in the assay on Candida albicans and with Cryptococcus neoformans were 10.39%, 3.22% and -13.49%, respectively.
For `Nc1ncc(Br)cc1-c1nc2cc(Cl)cnc2[nH]1` the same measures were 20.39%, 9.81% and 7.04%.
Take `Cc1[nH]c2cc(F)cc(F)c2c(=O)c1-c1ccc(Oc2ccc(OC(F)(F)F)cc2)cc1`: the values for the Inhibition in the assay with Klebsiella pneumoniae, in the assay on Candida albicans and with Cryptococcus neoformans were 5.11%, 3.94% and -10.28%, respectively.
For `CCCCc1ccc(C(=O)Nc2nccc3ccccc23)nc1`, the Inhibition was 7.3% in the assay with Klebsiella pneumoniae, 6.07% in the assay with Candida albicans and -8.5% with Cryptococcus neoformans.
For `O=C(NCCN1CCCC1)c1cc(NCCN2CCOCC2)nc2ccc(Cl)cc12` the same measures were 16.49%, 2.97% and -7.83%.
On the same counts, the results for `CCc1ccc(C(NCc2nc(N)nc(N(C)C)n2)C(C)C)cc1` (stereo unspecified) are -6.55%, 5.01% and -4.27%.
For `COc1ccccc1CNC(=O)c1cc(C2CC2)nc2c1cnn2C(C)C` the same measures were 8.65%, 6.8% and -9.25%.
As for `CC1=Nc2ccc(Cl)cc2C(O)(c2ccc(C)cc2)N1CCN1CCCCC1` (stereo unspecified), the Inhibition in the assay with Klebsiella pneumoniae is 18.59%; in the assay with Candida albicans, 3.13%; in the assay on Cryptococcus neoformans, -4.53%.
For `O=C(C1CCN(c2cc(-n3cccc3)ncn2)CC1)N1CCc2ccccc2C1` the same measures were -8.74%, 10% and 3.06%.
With `Cc1cc(C)n2nc(C(=O)Nc3cc(C(F)(F)F)ccc3N3CCOCC3)nc2n1`, the results for the Inhibition in the assay with Klebsiella pneumoniae, in the assay on Candida albicans and in the assay on Cryptococcus neoformans were 15.61%, 5.28% and -4.53%, respectively.
